From PubChem BioAssay
VDR inhibitor: blocks the human vitamin D receptor; P11473; VDR-SRC2-3 peptide fluorescence polarization, 2 h; Potency, µM, for inactives: max response, negative = inhibition, actives largely listed as inhibitors; actives 0.93% (n = 400,000); AID 504847; further: potency means the concentration at half of the fitted maximal effect; on the % scale 0 is the no-effect control and ±100 the full control effect
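Two reagent solutions held at 4 deg C in the dark were dispensed, compounds pinned at 23 nl, and the mixture incubated 2 h at room temperature. Read-out: fluorescence polarization of VDR–SRC2-3 peptide binding.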
PLK1 PBD block: blocks phosphopeptide binding to human PLK1 polo-box domain. P53350. Plk1 PBD binding of FITC phosphopeptide, fluorescence polarization. Potency, µM, for inactives: max response, negative = inhibition, hits mostly inhibitors. actives 2.8% (n = 360,000); further: potency means the concentration at half of the fitted maximal effect; series mostly up to about 57 µM; on the % scale 0 is the no-effect control and ±100 the full control effect; nearly all actives have a fitted effect of over 65% in size
Target sequence (P53350 whole entry, looked up, the tested form may be a part): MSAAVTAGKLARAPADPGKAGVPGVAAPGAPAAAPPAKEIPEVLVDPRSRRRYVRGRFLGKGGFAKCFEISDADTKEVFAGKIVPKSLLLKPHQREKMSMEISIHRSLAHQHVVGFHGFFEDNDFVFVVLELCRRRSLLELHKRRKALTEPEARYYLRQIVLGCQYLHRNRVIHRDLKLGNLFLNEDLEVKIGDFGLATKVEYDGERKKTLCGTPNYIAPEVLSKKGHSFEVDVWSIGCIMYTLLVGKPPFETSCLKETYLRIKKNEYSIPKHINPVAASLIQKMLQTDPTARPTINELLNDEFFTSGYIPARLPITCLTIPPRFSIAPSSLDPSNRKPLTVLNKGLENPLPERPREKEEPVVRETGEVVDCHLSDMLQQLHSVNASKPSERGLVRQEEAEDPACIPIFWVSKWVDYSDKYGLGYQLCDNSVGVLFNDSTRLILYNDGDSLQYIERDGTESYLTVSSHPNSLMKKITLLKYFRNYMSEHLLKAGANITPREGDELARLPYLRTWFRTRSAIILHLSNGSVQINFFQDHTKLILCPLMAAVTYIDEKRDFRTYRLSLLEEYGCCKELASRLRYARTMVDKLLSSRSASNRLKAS
uPA generation: inhibitors of cell surface uPA generation; cell surface uPA generation assay, qHTS; Potency, µM (top dose mostly 38.3 µM), for the others: top-dose activity change, negative = inhibition, hits mostly inhibitors; actives 0.31% (n = 330,000); active means well fitted inhibition curve with a large enough effect; inconclusive means small, poorly fitted or top-dose-only effect; inactive means no such curve, though single readings can be large or run the other way; tested in mouse RAW 264.7 cells; further: potency means the concentration at half of the fitted maximal effect; on the % scale 0 is the no-effect control and ±100 the full control effect; nearly all actives have a fitted effect of over 55% in size
TSHR antagonist: blocks TSH signaling through the human TSH receptor | TSHR-expressing cells, TSH-stimulated cAMP HTRF, 2 h; hits give low values | activity change, negative = inhibition, % at 11.5 µM | actives 0.2% (n = 330,000) | AID 504810;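 active means activity change below a set negative limit, meaning inhibition stronger than a set level, cut at about -70% in these data; inconclusive means activity change between two set negative limits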; further: on the % scale 0 is the no-effect control and ±100 the full control effect
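Competitive HTRF cAMP read-out (cryptate anti-cAMP antibody, cAMP-d2; 30 min, room temperature) in freshly harvested TSHR cells. Compounds added before TSH at EC80 (4nM final), followed by 2 hours' incubation at 37 deg C.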
TSG101-PTAP inh: blocks PTAP/TSG101 interaction to inhibit HIV-1 budding | Potency, µM (titrated, usually from 115 µM), for inactives: at the highest dose activity change, negative = inhibition, hits mostly inhibitors | 340,000 tested, under 10 active | Fluorescence polarization, FITC-PTAP peptide / Tsg101 binding; active means well fitted inhibition curve with a large enough effect in the main read-out, with a control signal flat, not every such curve was filed as active; inconclusive means small, poorly fitted or top-dose-only effect, or effect the other way, or a change in a side signal; inactive means no such curve, though single readings can be large or run the other way; further: potency means the concentration at half of the fitted maximal effect; % of control where 0% means no effect
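FP read-out: FITC-PTAP peptide, 50 nM final, binding Tsg101 binding domain, 10 uM final; 20 min, r.t.; 10 mM HEPES pH 7.5, 0.15 M NaCl, 0.01% Tween 20, 3 mM EDTA, 0.1 mM TCEP.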
The depositor's hits bear a star; ? = inconclusive; . = no result shown. Compounds with a hit are over-represented: about 3.1% of the library has one in this group of screens. Unless noted, the call rests on the fitted dose curve; in most records, active means well fitted curve in the direction sought with a large enough effect; inconclusive means small, poorly fitted or top-dose-only effect, or another doubt; inactive means no such curve, though single readings can be large; an effect the other way counts as inactive or inconclusive.

SMILES | VDR inhibitor | PLK1 PBD block | uPA generation | TSHR antagonist | TSG101-PTAP inh
COc1ccc(C(=O)NCC23C=CC(O2)C2C(=O)N(Cc4ccccc4)C(=O)C23)cc1 (centres undefined) | 2% | -3% | 0% | -16 | -5%
Cn1ncc2c(c(SCc3ccc(Cl)cc3Cl)nn2C)c1=O | ? | 12µM* | -8% | -11 | -1%
O=C(C=Cc1ccccc1)Nc1ccccc1 | 0% | -2% | -7% | . | -5%
Cc1ccc([N+](=O)[O-])cc1N=C1C(=O)Nc2ccccc21 | 25µM* | -11% | -2% | 1 | -5%
COc1ccc(OCCSc2nc(N)cc(=O)[nH]2)cc1 | -17% | -15% | 5% | -10 | -8%
COc1ccc(-n2nc3ccc(N)cc3n2)cc1 | . | 3% | . | . | .
Cc1noc(C)c1COc1ccccc1C(=O)NC(C)c1ccc(F)cc1 (centres undefined) | -5% | -2% | 9% | . | -3%
CCc1ccc(C2=NN(CCC(=O)NCCc3ccc(OC)c(OC)c3)C(=O)CC2)cc1 | 2% | . | . | . | .
COc1ccc(/C=C/c2cc(C(F)(F)F)[nH]c(=O)n2)cc1OC | ? | -14% | -13% | 16 | -5%
CC1CCCN(c2ccc([N+](=O)[O-])cc2C(=O)c2ccccc2)C1 (centres undefined) | -23% | -10% | 0.16µM* | 0 | -3%
Cc1nn(-c2ccccc2)c2nc(=O)n(-c3ccccc3)cc12 | ? | 3µM* | -2% | -8 | 1%
COC(CNC(=O)c1ccc2c(c1)nc(C)n2-c1cccc(C)c1)OC | -11% | 30µM* | 3% | -5 | -4%
CC(=O)CSc1nc2c(c(=O)[nH]c(=O)n2C)n1Cc1cccc(Br)c1 | -20% | 19µM* | -9% | 3 | -7%
CN(C)S(=O)(=O)c1cccc(NC(=S)N/N=C/c2ccc(O)c(O)c2O)c1 | 89µM* | 6µM* | -2% | -1 | 0%
Cc1ccccc1CN1C(=O)c2ccccc2S(=O)c2ccc(C(=O)NCc3ccc(Cl)cc3)cc21 (centres undefined) | 11% | . | . | . | .
COc1ccc(CC(=O)Nc2cccc(-c3nnc(-c4ccc(C)cc4)o3)c2)cc1OC | -3% | -3% | -30% | -48 | 1%
O=C1/C(=C/c2cccnc2)CC/C1=C\c1cccnc1 | -5% | -12% | -1% | -11 | -2%
Cc1ccc(N=C2C(=O)Nc3ccccc32)cc1 | 1% | -9% | 3% | -2 | 1%
COC(=O)c1sccc1NC(=O)CN(C)NS(=O)(=O)c1ccc([N+](=O)[O-])cc1 | -27% | 24µM* | -5% | 7 | -11%
O=C1N(c2ccc(Cl)cc2)C(c2ccccc2)N2CCCN12 (centres undefined) | ? | 19µM* | -8% | 12 | 0%
COc1ccc(CCn2c(=O)c3ccccc3n(CC(=O)Nc3cccc(C)c3)c2=O)cc1OC | -9% | . | . | . | .
CC(C)[C@H](NC(=O)C1CCN(S(=O)(=O)c2ccc(F)cc2)CC1)C(=O)NCc1ccco1 | -26% | 27µM* | -4% | -3 | -3%
COc1cc(/C=C2\SC(=O)N(CC(=O)Nc3cccc(C)c3)C2=O)cc([N+](=O)[O-])c1O | 71µM* | 9.5µM* | 7% | -30 | -4%
O=C(c1cc(-c2ccc(Br)cc2)on1)N1CCc2ccccc2C1 | ? | 34µM* | -10% | 28 | -2%
O=C(O)c1ccc(N/N=C/c2cn(Cc3ccc(F)cc3)c3ccccc23)cc1 | ? | 24µM* | -21% | -22 | -3%
SMILES | VDR inhibitor | PLK1 PBD block | uPA generation | TSHR antagonist | TSG101-PTAP inh
CCOC(=O)c1sc(NC(=O)C2c3ccccc3Oc3ccccc32)c(C#N)c1C | 79µM* | . | . | . | .
COc1ccccc1NS(=O)(=O)c1cc(NC(=O)C(C)(C)C)ccc1N1CCOCC1 | -22% | -1% | -1% | -1 | -2%
Cc1c(NC(=O)CSc2nnc(COc3ccccc3)n2-c2ccccc2)c(=O)n(-c2ccccc2)n1C | -4% | 6% | -1% | 7 | -7%
Cc1cnc(CNc2cc(-c3ccc4c(c3)OCO4)ncn2)cn1 | -14% | . | . | . | .
O=C1CCC2S/C(=C/Nc3ccc(C(F)(F)F)cc3)C(=O)N12 (centres undefined) | -22% | 9.5µM* | -5% | -7 | -2%
Nc1ccc(N2CCCCC2)cc1N1CCCCC1 | -4% | -8% | -15% | -10 | -7%
COc1ccc(OC)c(-n2nnnc2SCC(=O)N2CCN(C(=O)c3ccco3)CC2)c1 | 71µM* | 17µM* | -1% | 8 | -2%
CCn1c2ccccc2c2cc(C3C(C#N)=C(N)Oc4n[nH]c(COC)c43)ccc21 (centres undefined) | -24% | 6µM* | ? | 2 | -2%
O=S(=O)(NCc1cccc(Br)c1)c1ccc(-c2cc(C(F)(F)F)on2)s1 | 15% | . | . | . | .
CC(c1ccccc1)N1C(=O)c2ccc(C(=O)Nc3ccc(Br)cc3C(=O)O)cc2C1=O (centres undefined) | ? | 24µM* | 0% | 12 | 1%
O=C1NC(=S)N/C1=C/c1cccc([N+](=O)[O-])c1 | -4% | -13% | -2% | -13 | -4%
CC(C)(C)c1nnc(NC(=O)c2cc(-c3ccccc3)nc3ccccc23)s1 | ? | 24µM* | 0% | 4 | -6%
Cc1cc(C)c(OCC(=O)Nc2nc(-c3ccccn3)cs2)c(C)c1 | 6% | -18% | -3% | -5 | 0%
Cc1[nH]n(-c2ccccc2)c(=O)c1N=Nc1cccc(Cl)c1 | 7% | 2% | -2% | 11 | 0%
COc1ccc(CCNC(=O)CSc2ccc(NC(C)=O)cc2)cc1OC | -4% | 13µM* | 0% | -6 | 0%
Cn1c(=O)c2c(nc(N3CCOCC3)n2Cc2c(F)cccc2Cl)n(C)c1=O | 9% | 0% | -9% | -10 | -5%
CCCc1c(OCCCCc2nn[nH]n2)ccc(C(C)=O)c1O | 45µM* | -20% | 8% | -18 | -2%
Cc1ccc(S(=O)(=O)CC(=O)Nc2nnc(C(C)(C)C)s2)cc1 | 9% | ? | -3% | -3 | -2%
CN(CCOc1ccccc1)CC(=O)Nc1ccc([N+](=O)[O-])cc1Cl | -1% | -14% | -5% | -33 | -3%
COc1ccc2c(c1OC)C(=O)N1c3ccccc3N=C(c3ccc([N+](=O)[O-])cc3)CC21 (centres undefined) | 89µM* | 0% | -3% | 14 | -2%
Cc1ccc(CN2C(=O)C(O)(c3c[nH]c4ccccc34)c3cc(Cl)ccc32)cc1 (centres undefined) | -7% | . | . | . | .
COc1cc2ccnc(Cc3cccc(OC)c3OC)c2cc1OC | -14% | 27µM* | -16% | -18 | -4%
COC(=O)c1ccc(N2CCOCC2)c(NC(=O)c2ccco2)c1 | -6% | 9% | -5% | 10 | -4%
COC(=O)c1c(NC(=O)COC(=O)CNC(=O)c2ccco2)sc(C)c1C | -3% | -11% | 7% | -2 | -1%
COc1cccc(/C=N/NC(=S)Nc2cccnc2)c1 | -12% | -6% | -8% | 1 | -1%
CSc1nc(-c2cccs2)c(C#N)c(=O)[nH]1 | 9% | -15% | 2% | 15 | ?
O=Nc1c(O)ccc2cc(S(=O)(=O)O)ccc12 | 79µM* | -17% | 1% | . | 0%
